Many of the other results were omitted from the sample, so hits are more common in it than they were.
Pf Dd2 growth: blocks in vitro growth of P. falciparum Dd2 | Potency, µM (highest dose often 28.9 µM), for inactives: at the top dose activity, negative = inhibition, usual class: inhibitors | actives 4.3% (n = 120,000) | P. falciparum Dd2 growth, SYBR Green, 72 h; active = well fitted inhibition curve with a large enough effect;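 also: plate controls were DMSO vehicle for no effect and reference drug for full effect; nearly all actives have a fitted effect of over 65% in size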
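Infected erythrocytes (Dd2, 0.3% parasitemia, 2.5% hematocrit final) are added to compound in RPMI-1640/Albumax II medium, grown 72 h at 37C in low oxygen, then lysed with saponin/Triton-X containing SYBR Green and read by fluorescence.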
Starred values were filed as active, the others as inactive; i = inactive; [ ] = remark or other dose. Potency is read from the fitted curve at half-maximal effect.

SMILES	Pf Dd2 growth
COc1ccc(CN2C(=O)[C@@H]3C[C@@H](O)CN3C3(CNC3)C2=O)cc1	12%[44.1 µM]
Cc1ccc(C)c(Cn2nnc(C(=O)NCc3ccc(Cl)cc3Cl)c2N)c1	4.5µM*
Cc1cnc(CC2CCN(C(=O)C3CC3)C2)n1C(C)C (configuration not stated)	8%
Cc1ccc(-c2nc(C)c(C(=O)Nc3ccc4c(c3)C(=O)N3CCC[C@H]3C(=O)N4)s2)cc1	-12%
C[C@@H](NC(=O)Nc1ccccc1)c1onc(-c2ccc(Cl)cc2)c1C(=O)O	23%[44.1 µM]
C=CCN1CC2(CCC1=O)CCN(C(=O)[C@H](OC)c1ccccc1)CC2	-9%
CC(=O)N1CC2(CCCN(C(=O)CCC(=O)O)C2)Cc2ccccc21 (configuration not stated)	0%
COc1ccc(NC(=O)N2CCc3c(C(=O)N(C)C)cccc32)cc1	i
CCN1CCN(C(=O)c2cnn(-c3ccc(F)cc3F)c2C2CCN(C(=O)OC(C)(C)C)CC2)CC1	-6%
CNC(=O)c1cc[nH]c1C1CCCN(C(=O)C2CC=CCC2)C1 (configuration not stated)	7%
COc1cc(CN2CCC3(CCN(CC4CC4)CC3)C(CO)C2)ccc1F (configuration not stated)	8.9µM*
CC(C)OCCCNc1ncnc2c1CN(C1CCNC1)C(=O)CN2C (configuration not stated)	10%
CC1(c2ccccc2)N(Cc2ncccn2)C(=O)OC12CCN(Cc1cccc(OC(F)(F)F)c1)CC2 (configuration not stated)	i
COCc1cc(CNC(=O)c2ccc(C3CCNC3)cc2)[nH]n1 (configuration not stated)	7%
COc1ccc2c(CNCCc3cccs3)c(C(=O)O)n(Cc3ccc(F)cc3Cl)c2c1	i
COc1ccc2c(c1)C1(CCN(C(=O)COc3ccc(Cl)cc3)C1)C(=O)N2C (configuration not stated)	7.1µM*
Cc1nc(-c2ccccc2Br)cc([C@H]2CN3CC[C@H]2C[C@@H]3CNC(=O)C2CC2)n1	-1%
CCCS(=O)(=O)N1CC(N(C)Cc2cccnc2)C1	-1%
COc1ccc(CN[C@@H]2CO[C@H](CNC(=O)c3ccccc3)[C@H]2O)cc1	-11%[44.1 µM]
CCN(CC)Cc1nc(C2(O)CCN(C3CCN(C(C)=O)CC3)CC2)cs1	i
COc1ccc(CNC[C@H]2C[C@@H]3CCN2C[C@@H]3c2cc(-c3ccc(F)cc3)nn2C)cc1	13µM*
CC[C@H]1CN2CC[C@H]1C[C@@H]2CNC(=O)Nc1ccc(Br)cc1	-19%[44.1 µM]
Oc1c(C(Nc2ccccn2)c2ccccc2F)ccc2cccnc12 (configuration not stated)	1.1µM*
CCCCN1CCN(C(=O)c2ccc3c(c2)N(S(C)(=O)=O)CC3)CC1	i
Cc1ccc2c(c1)N(CCCC(=O)N1CCc3nc4cc(-c5ccccc5)[nH]n4c(=O)c3C1)C(=O)CO2	45%[5.79 µM]
SMILES	Pf Dd2 growth
CN(C)CCCn1ccnc1C1CCCN(C(=O)N(C)c2ccccc2)C1 (configuration not stated)	-5%
CCc1ccc2c(c1)c(=O)c(C(=O)c1ccc(C)cc1)cn2CC(=O)Nc1ccccc1C	-2%
CC(C)(C)OC(=O)N1CCC(c2c(C(=O)NCCN3CCOCC3)cnn2-c2cccc(Cl)c2)CC1	10µM*
CN1CCC2(CCC1=O)CN(S(=O)(=O)c1cn(C)cn1)CCN2C (configuration not stated)	10%
O=C(c1ccc2ccccc2c1)N1C[C@@H]2C[C@H](C1)c1ccc(NS(=O)(=O)Cc3ccccc3)c(=O)n1C2	i
CC1CCCN1c1ncnc2c1CN(C1CCCNCC1)C(=O)CN2C (configuration not stated)	5%
O=C(c1cccs1)N(Cc1cccnc1)c1nc2c(F)cc(F)cc2s1	i
O=C(CN1CCCC1=O)N[C@H]1CN(Cc2ccccc2F)C[C@@H]1C1CC1	-2%
Cn1cc(C(=O)N2CC(Oc3ccc(-c4nc(-c5ccccc5)no4)cc3)C2)cn1	25%[5.79 µM]
O=C1N(Cc2ccc(F)cc2)CCCC12CCN(CC1CCCC1)C2 (configuration not stated)	4µM*
Cc1ccc(-n2c(/C=C/c3cccs3)nc3ccccc3c2=O)cc1C	8.9µM*
O=[N+]([O-])c1ccc(O)c(-c2ccnc3cc(-c4ccccc4)nn23)c1	10µM*
Cc1nc(-c2ccco2)cc([C@H]2CN3CC[C@H]2C[C@@H]3CNCc2ccccc2)n1	1.1µM*
Cc1cccc(CN2CCc3c(cc(C(=O)O)n3C)C2)c1	i
Cc1cccc(C)c1NC(=O)CSc1ncc2c(n1)-c1ccc(Cl)cc1N(Cc1ccccc1)S2(=O)=O	11µM*
COCCCNC(=O)CCCN1C(=O)COc2ccc(C(=O)COc3ccc(OC)cc3)cc21	-6%
CN(C)Cc1nnc(C2CC(NC(=O)c3ccc4nccn4c3)C2)n1C (configuration not stated)	-3%
COc1ccc(CN2CCC3(Cc4ccccc4NC3=O)C2)cc1 (configuration not stated)	10µM*
COc1ccccc1C(=O)N1CCC2(CC1)c1nccn1-c1ccccc1CN2C	i[5.79 µM]
O=C1Nc2ccccc2OCC12CCN(Cc1cccnc1)CC2	i
COCCN1C(=O)c2ccccc2C(C(=O)Nc2ccc(OC)c(OC)c2)C12CCCC2 (configuration not stated)	-3%
O=C(c1nc2ccccc2[nH]1)N1CCc2c(n(Cc3cccnc3)n(-c3ccccc3)c2=O)C1	i
COc1ccc(CC(=O)N2CCN(c3cc(-c4ccccc4)[nH]n3)CC2)cc1OC	4%
c1ccc(OCc2cc(CC3(NCc4cccc5c4OCO5)COC3)no2)cc1	i
CCCS(=O)(=O)NC[C@H]1C[C@@H]2CCN1C[C@@H]2c1cc(-c2ccc(OC)c(OC)c2)nc(C)n1	i
SMILES	Pf Dd2 growth
CCCN1C(=O)CC[C@H]2CN(C(=O)c3cnc(C4CC4)[nH]c3=O)CC[C@H]21	11%
COCCOc1ccc2c(n1)CCN(C(=O)c1cccc(C)c1)C2	-35%
O=C1NC2(CCN(C(=O)c3cccnc3)C2)N=C1c1cccnc1 (configuration not stated)	8%[44.1 µM]
Cc1ccc(CNC(=O)CCc2cn(Cc3ccc(C)cc3)c3ccccc23)cc1	-22%
Cc1nc(N2CCC(NC(=O)c3nccc4ccccc34)CC2)cc(C(F)(F)F)n1	-17%
O=C1Nc2ccccc2CC12CCCN(Cc1ccncc1)C2 (configuration not stated)	-21%
O=C(COc1ccccc1Cl)Nc1ccc2nc(SCC(=O)N3CCOCC3)sc2c1	-4%
Cn1ccnc1CN1C(=O)CO[C@H]2CN(C(=O)c3cnccn3)C[C@H]21	27%[44.1 µM]
CC(C)C[C@@H]1N[C@H](C(=O)NC2CCC2)Cc2cn(Cc3nccn3C)c3cccc1c23	10µM*
COC[C@@H]1CN(C(=O)c2ccc(C#N)cc2)C[C@H]1C(N)=O	9%
COc1cccc(C(=O)N(C)Cc2ccc(-c3ccccc3)cc2)c1	-17%[44.1 µM]
Cc1ccc(CCNC(=O)c2ccc3c(c2)N(Cc2ccc(F)cc2)CCS3)cc1	10%
